We go through 13 compounds from PubChem BioAssay.

Each structure is given as a SMILES string. Values without a mark were called inactive. Active and inactive are the calls of the source.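 The calls were made as follows: active = thallium flux through the channel raised or lowered by more than 3 SD from vehicle-only wells, actives on both sides; inactive = the rest.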

Common to all, as to test: modulators of BK channel variants, profiling panel, selectivity assay, cell-based, U2OS BacMam, thallium flux, beta subunits (AID 1259406);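 also: initial slope of Thallos dye fluorescence rise after thallium is added; log ratio against the mean of 0.3% DMSO vehicle wells on the same plate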
The subject of assay [1] is F380Y. The conditions noted are these: at 30 µM.
Assay [2] relates to F380Y/beta1. The settings on record: at 30 µM.
In assay [3] the test system is F380Y/beta2Delta. The settings on record: at 30 µM.
Assay [4] deals with F380Y/beta4. The settings on record: at 30 µM.
For assay [5], the target named is Calcium-activated potassium channel subunit alpha-1 (Homo sapiens) + Leucine-rich repeat-containing protein 26 (Homo sapiens) (UniProt Q12791+Q2I0M4). The settings on record: F380Y/Slo1WT/gamma1, at 30 µM.
Sequence of Calcium-activated potassium channel subunit alpha-1 (Homo sapiens) + Leucine-rich repeat-containing protein 26 (Homo sapiens) (Q2I0M4 whole entry, looked up, one chain of several): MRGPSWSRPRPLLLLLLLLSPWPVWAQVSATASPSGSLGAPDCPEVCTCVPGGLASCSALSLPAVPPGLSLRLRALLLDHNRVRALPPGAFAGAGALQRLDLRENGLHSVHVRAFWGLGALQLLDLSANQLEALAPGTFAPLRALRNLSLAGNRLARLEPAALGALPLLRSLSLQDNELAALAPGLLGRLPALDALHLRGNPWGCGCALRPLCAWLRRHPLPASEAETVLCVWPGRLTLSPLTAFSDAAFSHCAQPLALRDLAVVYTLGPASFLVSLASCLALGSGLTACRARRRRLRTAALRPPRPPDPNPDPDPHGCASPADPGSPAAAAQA
Assay [6] deals with R275C. The settings on record: at 30 µM.
Assay [7] deals with R275C/beta1. The conditions noted are these: at 30 µM.
The test system of assay [8] is R275C/beta2Delta. The conditions noted are these: at 30 µM.
Assay [9] relates to R275C/beta4. The conditions noted are these: at 30 µM.
Assay [10] concerns R275C/Slo1WT/beta2. The conditions noted are these: at 30 µM.

For `Cc1c(C)c(C)c(C(=O)c2ccccc2C(=O)NN)c(C)c1C`, the log fold change Tl+ flux was 0.0326 in assay [1]; 0.0715 in [2]; 0.00841 in assay [3]; 0.0586 in [4]; 0.0596 in assay [5]; 0.02 in [6]. In addition, the log fold change Tl+ flux in assay [7] was 0.144 (active); in assay [8], 0.0153; in assay [9] it was 0.0879 (active); in assay [10] it was 0.00811.

Regarding `Cc1cc(Nc2ccc(F)cc2F)nc(SCc2c(Cl)cccc2Cl)n1`, the log fold change Tl+ flux in assay [1] is -0.0282; in assay [2] it was -0.0344; in assay [3] it was -0.0422; in assay [4], -0.123 (active); in [5], -0.039; in assay [6], -0.0547. Further, the log fold change Tl+ flux in assay [7] was -0.0316; in [8] it was -0.000965; in assay [9], -0.0113; in assay [10], -0.0702.

Take `Cc1ncc(CSc2nc(C(C)(C)C)cs2)c(CO)c1O`: the log fold change Tl+ flux in assay [1] was -0.0128; in [2], -0.0261; in assay [3] it was -0.035; in assay [4], -0.0366; in assay [5], -0.0352; in assay [6] it was -0.0209. For the same compound, the log fold change Tl+ flux in assay [7] is -0.00193; in [8], 0.0196; in [9], 0.00379; in assay [10], -0.00882.

Consider `FC(F)(F)c1ccc(-c2csc(C3(c4ccc(Cl)cc4Cl)CC3)n2)cc1`, for which the log fold change Tl+ flux in assay [1] was -0.0289; in [2] it was 0.000911; in [3] it was 0.0443; in [4], -0.0216; in assay [5] it was 0.0176; in assay [6] it was -0.00802. Further, the log fold change Tl+ flux in assay [7] is 0.0119; in [8], -0.00666; in assay [9], 0.0455; in assay [10], -0.0337.

For the compound `CCOC(=O)c1c(N)n(-c2ccc(Cl)cc2)c2nc3ccccc3nc12`, the log fold change Tl+ flux in assay [1] is -0.0102; in [2], 0.0245; in [3] it was -0.0247; in [4], 0.0204; in [5] it was 0.0261; in [6], -0.0291. In addition, the log fold change Tl+ flux in assay [7] was -0.0146; in assay [8] it was -0.0215; in [9], 0.011; in assay [10], 0.0184.

On to `COc1ccc(CCNC(=O)c2ccccc2NC(=O)c2ccccc2C)cc1OC`, for which the log fold change Tl+ flux in assay [1] was -0.0118; in assay [2] it was -0.0452; in assay [3], -0.0544; in assay [4], -0.615 (active); in [5] it was -0.381 (active); in assay [6], -1.01 (active). Further, the log fold change Tl+ flux in [7] is -0.839 (active); in assay [8] it was -0.31 (active); in [9], -0.582 (active); in assay [10] it was -0.267 (active).

As for `Cc1cc(C)c(C(=O)O)c(CC(C)(C)C(=O)O)c1`, the log fold change Tl+ flux in assay [1] was 0.000395; in assay [2] it was 0.016; in [3] it was -0.00135; in [4], -0.0155; in assay [5], 0.0359; in assay [6] it was 0.0232. The log fold change Tl+ flux was -0.00597 in [7], 0.00899 in assay [8], -0.0125 in [9] and 0.0267 in assay [10].

With `Cc1cc(N=CN(C)C)c2ccccc2n1`, the log fold change Tl+ flux in [1] is 0.0195; in assay [2] it was 0.00784; in [3], 0.0182; in assay [4] it was -0.00491; in assay [5], 0.00683; in assay [6] it was 0.0312. Moreover, the log fold change Tl+ flux in assay [7] was 0.046; in assay [8], 0.0104; in assay [9] it was 0.0114; in assay [10], -0.0666.

For the compound `C#Cc1cccc(NS(=O)(=O)c2ccc(Cl)c(Cl)c2)c1`, the log fold change Tl+ flux is 0.107 (active) in [1]; 0.533 (active) in assay [2]; 0.116 (active) in assay [3]; 0.222 (active) in [4]; 0.182 (active) in assay [5]; -0.0107 in [6]. Further, the log fold change Tl+ flux in [7] is 0.291 (active); in assay [8] it was 0.158 (active); in assay [9] it was 0.196 (active); in assay [10] it was -0.0633.

Consider `COc1cccc(C=NNC(=O)C2CCCN(C(=S)NNC3CC4C=CC3C4)CC2)c1O` (stereo not given), for which the log fold change Tl+ flux was 0.0111 in [1]; -0.0549 in [2]; -0.0296 in assay [3]; 0.0197 in [4]; 0.0309 in [5]; -0.00837 in [6]. In addition, the log fold change Tl+ flux in [7] was 0.0189; in assay [8] it was -0.0281; in [9], -0.00446; in assay [10], 0.00307.

With `N=C(N)Cc1c(Cl)cccc1Cl`, the log fold change Tl+ flux was 0.017 in assay [1]; 0.00557 in assay [2]; -0.000365 in assay [3]; -0.0202 in assay [4]; -0.0432 in assay [5]; 0.0228 in assay [6]. The log fold change Tl+ flux in [7] is 0.0441; in [8], 0.028; in [9], 0.0274; in assay [10], 0.00537.

Turning to `CC(C)(C)c1cc(-c2nc(-c3ccc(C(F)(F)F)cc3)no2)n(Cc2ccccc2)n1`, the log fold change Tl+ flux in assay [1] is -0.0279; in assay [2], -0.0164; in assay [3], -0.0472; in assay [4], 0.0114; in assay [5], -0.0649; in assay [6], 0.0485. Besides, the log fold change Tl+ flux in assay [7] is -0.0238; in assay [8], -0.0138; in assay [9], 0.0105; in assay [10], 0.0318.

As for `O=c1[nH]cnc2scc(-c3cccs3)c12`, the log fold change Tl+ flux in assay [1] was -0.0452; in assay [2], -0.0118; in assay [3], 0.0191; in assay [4], 0.0165; in assay [5], -0.0657; in assay [6] it was -0.0434. In addition, the log fold change Tl+ flux was 0.00866 in [7], -0.0381 in assay [8], 0.0239 in [9] and -0.0542 in assay [10].
